The results in this text go back to publication PMC13083723 (Patterns, 2026).

The whole screen tested about 5,400 compounds, of which about 190 (3.5%) showed an effect of 50% or more. Only a selection was taken, and strong results are over-represented in it overall. Positions of bridges follow the written chain, without caps; N, C: chain ends. Non-standard residues stand in square brackets, D forms with d. Residues, ends and D or L forms follow the SMILES beside them. *: point of attachment. X1 = CCC(C)C(N)C1=NC(C(=O)*)CS1; dOrn = NCCC[C@@H](N)C(=O)O

This assay has as its system Vero-E6. Briefly: primary screen, phospholipidosis by LipidTOX staining; higher = more effect of the substance. To be noted: 10 µM. An outline of the steps: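 Drug-induced phospholipidosis detected with HCS LipidTOX Red reagent in Vero-E6 cells. Compounds tested at 10 μM, with amiodarone (10 μM) as positive control and DMSO (0.1 v/v %) as vehicle.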
On to `CC(=O)O[C@H]1CC[C@@]2(C)C(=CC(=O)[C@@H]3[C@@H]2CC[C@]2(C)C(=O)CC[C@@H]32)C1`, for which the result_ITMP is -7.66%.
In the case of `COc1ccc(NC(=O)c2ccc(-c3ccc(-c4noc(C)n4)cc3C)cc2)cc1OCCN(C)C`, the result_ITMP was 81.5%.
As to `CCN(CC)CCOc1ccccc1C(=O)CCc1ccccc1`, the result_ITMP was 30.6%.
Turning to `CC[C@H]1[C@@H](O)[C@@H]2[C@H](CC[C@]3(C)[C@@H]([C@H](C)CCC(=O)O)CC[C@@H]23)[C@@]2(C)CC[C@@H](O)C[C@@H]12`, the result_ITMP was -0.78%.
In the case of `O=c1[nH]c2ccccc2n1CCCN1CCN(C(c2ccccc2)c2ccccc2)CC1`, the result_ITMP was 26.4%.
For `COc1ccc(NC(=O)c2ccc(-c3ccc(-c4noc(C)n4)cc3C)cc2)cc1N1CCN(C)CC1`, the result_ITMP is 142%.
Turning to `N[C@@H](Cc1ccc(I)cc1)C(=O)O`, the result_ITMP is reported as -0.07%.
In the case of `CCOC(=O)c1ccc(-n2cc(Cc3cnc(OCC)nc3)c(=O)nc2SCc2ccc(F)cc2)cc1`, the result_ITMP came out at -1.15%.
Consider `Cn1nccc1Nc1nccc(-c2ccn([C@H](CO)c3ccc(Cl)c(F)c3)c(=O)c2)n1` [R4A_0003897_001 / SPE_A20830788], for which the result_ITMP was 1.66%.
On to `O=S(=O)(c1cccc2cnccc12)N1CCNCC1`, for which the result_ITMP is 0.47%.
For `CNCC[C@H](Oc1cccc2ccccc12)c1cccs1`, the result_ITMP stood at 92.6%.
In the case of `CC(C(=O)O)c1ccc(C(=O)c2cccs2)cc1` (centres unmarked) it was -0.4%.
Turning to `CCCC(CCC)C(=O)NCC(N)=O`, the result_ITMP was found to be -5.65%.
Take `COc1ccc(NS(=O)(=O)c2ccc(I)cc2)cc1N1CCN(C)CC1`: the result_ITMP is 16.4%.
For `Cc1ccc(C(=O)Nc2ccc(S(=O)(=O)[O-])c3cc(S(=O)(=O)[O-])cc(S(=O)(=O)[O-])c23)cc1NC(=O)c1cccc(NC(=O)Nc2cccc(C(=O)Nc3cc(C(=O)Nc4ccc(S(=O)(=O)[O-])c5cc(S(=O)(=O)[O-])cc(S(=O)(=O)[O-])c45)ccc3C)c2)c1`, the result_ITMP is -3.34%.
`O=C(NO)c1ccc(O)c(O)c1`: the result_ITMP amounted to -2.75%.
In the case of `Cc1ccc(C(=O)N(CCCN)[C@@H](c2nc3cc(Cl)ccc3c(=O)n2Cc2ccccc2)C(C)C)cc1` it was 75.7%; in that of `CCC(C)C(N)C1=NC(C(=O)N[C@@H](CC(C)C)C(=O)N[C@H](CCC(=O)[O-])C(=O)N[C@H](C(=O)N[C@H]2CCCCNC(=O)[C@H](CC(N)=O)NC(=O)[C@@H](CC(=O)[O-])NC(=O)[C@@H](Cc3cnc[nH]3)NC(=O)[C@@H](Cc3ccccc3)NC(=O)[C@@H]([C@H](C)CC)NC(=O)[C@@H](CCCN)NC2=O)[C@@H](C)CC)CS1` (some centres unmarked) (X1-L[dE]IK[dOrn][dI][dF][dH][dD]N; lactam 4-C), -3.81%; in that of `CCN(CC)CCOC(=O)C1(c2ccccc2)CCCC1`, 2.32%.
In the case of `CN1CCN(CCCN2c3ccccc3Sc3ccc(C(F)(F)F)cc32)CC1` it was 81.3%; in that of `OC1(c2ccc(Cl)c(C(F)(F)F)c2)CCN(CCCC(c2ccc(F)cc2)c2ccc(F)cc2)CC1`, 36.2%; in that of `O=C(O)c1ccc(/C=C2\SC(=S)N(c3cccc(C(F)(F)F)c3)C2=O)cc1`, 0.16%.
In the case of `CC(=O)NCC(=O)N1[C@@H]2CC[C@H]1c1ccc(Nc3ncc(C(F)(F)F)c(NC4CCC4)n3)cc12` it was 2.85%; in that of `c1cc2c(cc1[C@H]1OC[C@H]3[C@@H]1CO[C@@H]3c1ccc3c(c1)OCO3)OCO2`, -6.11%; in that of `CC(C)(C)c1ccc(-c2nc3cccc(N4CCN(Cc5ccc6nccnc6c5)CC4)c3[nH]2)cc1`, 5.05%.
On to `COc1ccc(C[C@@H](C)[C@@H](C)Cc2ccc(OC)c(OC)c2)cc1OC`, for which the result_ITMP is 6.63%.
Take `Nc1ncnc2c1c(-c1cccc(OCc3ccccc3)c1)cn2[C@H]1C[C@@H](CN2CCC2)C1`: the result_ITMP was 69.4%.
`CN(C)CCNc1nc2cc(O)ccc2c2c1C(=O)c1ccccc1-2`: the result_ITMP is 76.7%.
Take `Fc1cc(-c2cccc3ncc(-c4cnn(C5CCNCC5)c4)nc23)cc(F)c1CN1CCOCC1`: the result_ITMP was 73.3%.
For `CNCCC(Oc1ccc(C(F)(F)F)cc1)c1ccccc1` (centres unmarked), the result_ITMP was 54.3%.
As for `CN1CCC(=C2c3ccccc3CCc3sccc32)CC1`, the result_ITMP is reported as 42.6%.
In the case of `O=C([O-])C(Cl)Cl` it was -4.51%; in that of `CCn1c(=O)/c(=C2\Sc3ccccc3N2C)s/c1=C/c1cccc[n+]1CC`, -7.97%; in that of `COc1ccccc1N1CCN(CCN2C(=O)c3ccccc3C(C)(C)C2=O)CC1`, 2.7%.
In the case of `O=S(=O)(c1ccccc1)c1cnc2c(N3CCNCC3)cccc2c1`, the result_ITMP is reported as 39.6%.
On to `CN(C)CCCn1cc(C2=C(c3c[nH]c4ccccc34)C(=O)NC2=O)c2ccccc21`, for which the result_ITMP stood at -0.11%.
In the case of `CNC(=O)CN1CCC(Oc2cc3c(Nc4cccc(Cl)c4F)ncnc3cc2OC)CC1` it was 27.2%.
Consider `CN1[C@@H]2CC[C@H]1C[C@@H](OC(=O)N1Cc3ccccc3NC1=O)C2`, for which the result_ITMP is -1.56%.
For `OC(c1cc(C(F)(F)F)nc2c(C(F)(F)F)cccc12)C1CCCCN1` (centres unmarked), the result_ITMP amounted to 50%.
`Cn1cnc2c(NCc3ccccc3)nc(NCCO)nc21`: the result_ITMP is reported as -1.91%.
On to `C[C@]12CCC(=O)C[C@@H]1CC[C@@H]1[C@@H]2CC[C@]2(C)C=CC[C@@H]12`, for which the result_ITMP is given as -0.52%.
Regarding `Nc1nc(=O)c2c([nH]1)NC[C@H](CNc1ccc(C(=O)N[C@@H](CCC(=O)[O-])C(=O)[O-])cc1)N2C=O`, the result_ITMP worked out at -7.53%.
Turning to `CO[C@@]1(NC(=O)C(C(=O)[O-])c2ccc(O)cc2)C(=O)N2C(C(=O)[O-])=C(CSc3nnnn3C)CO[C@@H]21` (some centres unmarked), the result_ITMP came to -4.09%.
In the case of `Cc1ccc(C(=O)c2ccc(CC(=O)[O-])n2C)cc1` it was -3.18%; in that of `C=CC(=O)Nc1cccc(Oc2nc(Nc3ccc(N4CCN(C)CC4)cc3OC)ncc2Cl)c1`, -1.32%; in that of `COc1cc2c(Oc3ccc(NC(=O)C4(C(=O)Nc5ccc(F)cc5)CC4)cc3F)ccnc2cc1OCCCN1CCOCC1`, 80.1%.
For the compound `CNCC/C=C/c1cccnc1`, the result_ITMP stood at -4.64%.
